Source: PubChem BioAssay AID1159580 (chemical genetic matrix, 2015)
Several values for one entry are separate records, joined by “and”; a condition that tells them apart may be missing. Identical values can stand only once. Hit rate of the full screen: of about 5,500 compounds, about 2,000 (36%) were called active. Another 18% or so got no clear call; they are omitted. No stated cut-off is given here; in the data, active means normalized growth mostly below about 0.91 (no sharp cut-off); inconclusive means no clear call, values can overlap the other calls; inactive means mostly above about 0.92. Some of the results follow.

Test: chemical genetic growth profiling, strain panel (AID 1159580);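 further: tested at 20 µM; growth read once vehicle control cultures reached saturation at 30 °C; 1 = growth at the plate median or of vehicle wells; lower values mean less growth of the strain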
Settings: growth OD

Measured: normalized growth

CN(C)C(=O)Oc1ccc[n+](C)c1
inactive: S. cerevisiae deletion strains, locus YJR075W, strain HOC1, active compounds read low 1 | S. cerevisiae deletion strains, locus YKL009W, strain mrt4, active compounds read low 1.01 | S. cerevisiae deletion strains, locus YKL068W, active compounds read low 1.02 | S. cerevisiae deletion strains, locus YKL085W, strain MDH1 (second series), active compounds read low 1.01 | S. cerevisiae deletion strains, locus YKL085W, strain MDH1, active compounds read low 1.01 | S. cerevisiae deletion strains, locus YKL160W, strain elf1, active compounds read low 1 | S. cerevisiae deletion strains, locus YKL190W, strain CNB1, active compounds read low 1.02 | S. cerevisiae deletion strains, locus YKR001C, strain vps1, active compounds read low 1.01 | S. cerevisiae deletion strains, locus YKR026C, strain gcn3, active compounds read low 1.01 | S. cerevisiae deletion strains, locus YKR091W, strain srl3, active compounds read low 0.997 | S. cerevisiae deletion strains, locus YLL001W, strain dnm1, active compounds read low 0.996 | S. cerevisiae deletion strains, locus YLL026W, active compounds read low 0.999 | S. cerevisiae deletion strains, locus YLL041C, strain sdh2, active compounds read low 1 | S. cerevisiae deletion strains, locus YLR027C, strain aat2, active compounds read low 0.999 | S. cerevisiae deletion strains, locus YLR039C, strain RIC1, active compounds read low 1.05 | S. cerevisiae deletion strains, locus YLR058C, strain SHM2, active compounds read low 1.03 | S. cerevisiae deletion strains, locus YLR102C, strain apc9, active compounds read low 1.01 | S. cerevisiae deletion strains, locus YLR113W, strain HOG1, active compounds read low 1.05 | S. cerevisiae deletion strains, locus YLR221C, strain rsa3, active compounds read low 0.997 | S. cerevisiae deletion strains, locus YLR258W, strain gsy2, active compounds read low 1 | S. cerevisiae deletion strains, locus YLR262C, strain YPT6 (second series), active compounds read low 1.01 | S. cerevisiae deletion strains, locus YLR262C, strain YPT6, active compounds read low 1.06 | S. cerevisiae deletion strains, locus YLR268W, strain sec22, active compounds read low 1.01 | S. cerevisiae deletion strains, locus YLR320W, strain mms22, active compounds read low 1.01 | S. cerevisiae deletion strains, locus YLR330W, strain CHS5, active compounds read low 1.01 | S. cerevisiae deletion strains, locus YLR342W, strain FKS1 (second series), active compounds read low 1.06 | S. cerevisiae deletion strains, locus YLR342W, strain FKS1, active compounds read low 1.01 | S. cerevisiae deletion strains, locus YLR357W, strain rsc2, active compounds read low 1 | S. cerevisiae deletion strains, locus YLR370C, strain arc18, active compounds read low 1.01 | S. cerevisiae deletion strains, locus YLR371W, strain rom2, active compounds read low 1.01 | S. cerevisiae deletion strains, locus YLR384C, strain iki3, active compounds read low 1.01 | S. cerevisiae deletion strains, locus YLR418C, strain cdc73, active compounds read low 1.03 | S. cerevisiae deletion strains, locus YML016C, strain PPZ1, active compounds read low 1.01 | S. cerevisiae deletion strains, locus YML032C, strain rad52, active compounds read low 1.01 | S. cerevisiae deletion strains, locus YML120C, strain ndi1, active compounds read low 1 | S. cerevisiae deletion strains, locus YML124C, strain tub3, active compounds read low 1.04 | S. cerevisiae deletion strains, locus YMR058W, strain fet3, active compounds read low 0.994 | S. cerevisiae deletion strains, locus YMR078C, strain ctf18, active compounds read low 1.01 | S. cerevisiae deletion strains, locus YMR125W, strain sto1, active compounds read low 1 | S. cerevisiae deletion strains, locus YMR129W, active compounds read low 1 | S. cerevisiae deletion strains, locus YMR205C, strain PFK2, active compounds read low 1.02 | S. cerevisiae deletion strains, locus YMR223W, strain ubp8, active compounds read low 1.05 | S. cerevisiae deletion strains, locus YMR231W, strain pep5, active compounds read low 1 | S. cerevisiae deletion strains, locus YMR263W, strain SAP30, active compounds read low 1.01 | S. cerevisiae deletion strains, locus YMR307W, strain GAS1, active compounds read low 1.04 | S. cerevisiae deletion strains, locus YNL067W, strain RPL9B, active compounds read low 1.01 | S. cerevisiae deletion strains, locus YNL071W, strain lat1, active compounds read low 1 | S. cerevisiae deletion strains, locus YNL153C, strain GIM3, active compounds read low 0.986 | S. cerevisiae deletion strains, locus YNL175C, strain NOP13, active compounds read low 0.972 | S. cerevisiae deletion strains, locus YNL183C, strain NPR1, active compounds read low 0.981 | S. cerevisiae deletion strains, locus YNL197C, strain WHI3, active compounds read low 0.961 | S. cerevisiae deletion strains, locus YNL209W, strain ssb2, active compounds read low 1 | S. cerevisiae deletion strains, locus YNL224C, strain SQS1, active compounds read low 0.982 | S. cerevisiae deletion strains, locus YNL233W, strain BNI4, active compounds read low 1 | S. cerevisiae deletion strains, locus YNL248C, strain rpa49, active compounds read low 0.996 | S. cerevisiae deletion strains, locus YNL250W, strain rad50, active compounds read low 1.02 | S. cerevisiae deletion strains, locus YNL271C, strain bni1, active compounds read low 1.02 | S. cerevisiae deletion strains, locus YNL298W, strain CLA4, active compounds read low 1.02 | S. cerevisiae deletion strains, locus YNL307C, strain MCK1, active compounds read low 1.02 | S. cerevisiae deletion strains, locus YNL322C, strain KRE1 (second series), active compounds read low 1 | S. cerevisiae deletion strains, locus YNR049C, strain mso1, active compounds read low 1 | S. cerevisiae deletion strains, locus YNR052C, strain pop2, active compounds read low 1.02 | S. cerevisiae deletion strains, locus YOL006C, strain TOP1, active compounds read low 0.966 | S. cerevisiae deletion strains, locus YOL012C, strain htz1 0.894 | S. cerevisiae deletion strains, locus YOL147C, strain pex11, active compounds read low 1.02 | S. cerevisiae deletion strains, locus YOR001W, strain rrp6, active compounds read low 0.985 | S. cerevisiae deletion strains, locus YOR061W, strain CKA2, active compounds read low 1.02 | S. cerevisiae deletion strains, locus YOR069W, strain VPS5, active compounds read low 1.02 | S. cerevisiae deletion strains, locus YOR070C, strain gyp1, active compounds read low 1 | S. cerevisiae deletion strains, locus YOR080W, strain dia2, active compounds read low 1.03 | S. cerevisiae deletion strains, locus YOR083W, strain WHI5 (second series), active compounds read low 0.968 | S. cerevisiae deletion strains, locus YOR083W, strain WHI5, active compounds read low 0.999 | S. cerevisiae deletion strains, locus YOR106W, strain vam3, active compounds read low 1 | S. cerevisiae deletion strains, locus YOR136W, strain idh2, active compounds read low 1.02 | S. cerevisiae deletion strains, locus YOR144C, strain elg1, active compounds read low 1.01 | S. cerevisiae deletion strains, locus YOR184W, strain ser1, active compounds read low 1.01 | S. cerevisiae deletion strains, locus YOR231W, strain MKK1, active compounds read low 1.03 | S. cerevisiae deletion strains, locus YOR265W, strain rbl2, active compounds read low 1.01 | S. cerevisiae deletion strains, locus YOR270C, strain vph1, active compounds read low 0.993 | S. cerevisiae deletion strains, locus YOR290C, strain snf2, active compounds read low 1 | S. cerevisiae deletion strains, locus YOR316C, strain cot1, active compounds read low 1.02 | S. cerevisiae deletion strains, locus YPL051W, strain arl3, active compounds read low 1 | S. cerevisiae deletion strains, locus YPL055C, strain LGE1, active compounds read low 1 and 1.04 | S. cerevisiae deletion strains, locus YPL078C, strain atp4, active compounds read low 0.999 | S. cerevisiae deletion strains, locus YPL106C, strain sse1, active compounds read low 1.01 | S. cerevisiae deletion strains, locus YPL240C, strain hsp82, active compounds read low 1 | S. cerevisiae deletion strains, locus YPL241C, strain CIN2, active compounds read low 0.991 | S. cerevisiae deletion strains, locus YPL256C, strain CLN2, active compounds read low 1 | S. cerevisiae deletion strains, locus YPR119W, strain clb2, active compounds read low 1.01 | S. cerevisiae deletion strains, locus YPR141C, strain kar3, active compounds read low 1.02 | S. cerevisiae deletion strains, locus YPR163C, strain tif3, active compounds read low 1.02 | S. cerevisiae deletion strains, locus YPR167C, strain met16, active compounds read low 1.01 | S. cerevisiae deletion strains, strain wtn01, active compounds read low 1.01 | S. cerevisiae strains, strain wild type, active compounds read low 1.02
